The panel holds about 79,000 compounds, 15% with a hit somewhere; the sample as a whole holds those more often. Calls of active or inactive are those of the source. Cut-off read from the data, not from the text of the source: active = growth inhibition above about 70%; inactive = the rest.
Experiments:
[1] = NCI Yeast Anticancer Drug Screen. Data for the rad52 strain (AID 147);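 note: 0% = growth of vehicle-treated control cultures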; conditions: S. cerevisiae rad52 mutant growth inhibition, active compounds read high
Outline: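 Measured: yeast growth inhibition. System: strain with a defined DNA damage repair alteration. Reference: vehicle-treated control cultures.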

[2] = NCI Yeast Anticancer Drug Screen. Data for the wt1 strain (AID 149);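 note: 0% = growth of vehicle-treated wt1 cultures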; conditions: S. cerevisiae wt1 strain (SPY 50644) growth inhibition, active compounds read high
Outline: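 wt1 yeast, compound-treated; % growth inhibition vs vehicle control.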

[3] = NCI Yeast Anticancer Drug Screen. Data for the rad50EPP+ strain (AID 151);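 note: 0% = growth of vehicle-treated control cultures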; conditions: S. cerevisiae rad50 mutant strain, active compounds read high
Outline: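 One strain with a rad50 alteration (rad50EPP+) was compound-treated, its growth then compared to that of vehicle controls.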

[4] = NCI Yeast Anticancer Drug Screen. Data for the mgt1 strain (AID 153); conditions: S. cerevisiae mgt1 mutant growth inhibition, active compounds read high
Outline: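 After exposure of the mgt1 yeast mutant to compound, growth was measured and reported as inhibition compared with vehicle controls.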

[5] = NCI Yeast Anticancer Drug Screen. Data for the rad50 strain (AID 155);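 note: 0% = growth of vehicle-only cultures of the same strain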; conditions: S. cerevisiae rad50 strain growth inhibition, active compounds read high
Outline: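 Genetically altered yeast (DNA repair pathway); compound treatment; growth inhibition vs vehicle ctrl.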

[6] = NCI Yeast Anticancer Drug Screen. Data for the mec2-1 strain (AID 157); conditions: S. cerevisiae mec2-1 strain, active compounds read high
Outline: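 Test agents were screened against the mec2-1 yeast strain, with defined DNA repair or cell cycle alteration. Growth was scored as inhibition against vehicle-only controls.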

[7] = NCI Yeast Anticancer Drug Screen. Data for the rad14 strain (AID 159);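 note: 0% = growth of vehicle-treated control cultures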; conditions: S. cerevisiae rad14 strain growth inhibition, active compounds read high
Outline: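 Test compounds were applied to a repair-deficient yeast strain. Its growth was then compared with that of cultures given vehicle alone, and inhibition was expressed relative to those controls.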

[8] = NCI Yeast Anticancer Drug Screen. Data for the sgs1 mgt1 strain (AID 161);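 note: 0% = growth of cultures given vehicle only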; conditions: S. cerevisiae sgs1 mgt1 strain, active compounds read high
Outline: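 Test agents were incubated with a DNA-repair-mutant yeast strain. Growth was then read and compared against vehicle-treated controls.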

[9] = NCI Yeast Anticancer Drug Screen. Data for the CLN2oe strain (AID 163);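 note: 0% = growth of vehicle-only control cultures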; conditions: S. cerevisiae CLN2oe strain, active compounds read high
Outline: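 Here, growth inhibition in a cell-cycle-altered yeast strain after compound exposure was quantified against vehicle control growth.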

[10] = NCI Yeast Anticancer Drug Screen. Data for the cln2 rad14 strain (AID 165);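 note: 0% = growth equal to vehicle treated cultures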; conditions: S. cerevisiae cln2 rad14 strain, active compounds read high
Outline: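 Growth of compound-exposed yeast (cln2 rad14 genotype) measured and expressed as inhibition relative to vehicle.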

[11] = NCI Yeast Anticancer Drug Screen. Data for the bub3 strain (AID 167); conditions: S. cerevisiae bub3 mutant strain, active compounds read high
Outline: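 Yeast carrying a defined mutation is treated with each compound, and growth is compared with that of vehicle-exposed cells to give inhibition.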

[12] = NCI Yeast Anticancer Drug Screen. Data for the wt2 strain (AID 169);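 note: 0% = growth of vehicle-treated yeast cultures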; conditions: S. cerevisiae wt2 strain growth inhibition, active compounds read high
Outline: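 Genetically defined yeast strains from a DNA-repair/cell-cycle panel were used. Compound-exposed yeast growth was measured, and the inhibition was calculated relative to vehicle treatment.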

[13] = NCI Yeast Anticancer Drug Screen. Data for the sgs1 strain (AID 173);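 note: 0% = growth of vehicle-only control cultures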; conditions: S. cerevisiae sgs1 mutant, active compounds read high
Outline: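 Relative growth inhibition, referenced to vehicle, was determined in a yeast strain with a defined alteration affecting DNA damage repair or cell cycle control after compound exposure.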

[14] = NCI Yeast Anticancer Drug Screen. Data for the mlh1 rad18 strain (AID 175); conditions: S. cerevisiae mlh1 rad18 strain growth inhibition, active compounds read high
Outline: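 In this whole-cell yeast screen, a strain with altered DNA damage repair is challenged with compound, and its growth is measured against matched vehicle-treated controls.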

[15] = NCI Yeast Anticancer Drug Screen. Data for the rad18 strain (AID 177); conditions: S. cerevisiae rad18 mutant growth inhibition, active compounds read high
Outline: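 Screen uses a yeast strain with a defined lesion in DNA damage repair; compound effect is read as loss of growth compared to untreated vehicle cultures.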

[16] = NCI Yeast Anticancer Drug Screen. Data for the mlh1 strain (AID 171);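 note: 0% = growth of vehicle-treated control cultures of the same strain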; conditions: S. cerevisiae mlh1 strain growth inhibition, active compounds read high
Outline: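 Here the genetically defined yeast mutant is grown with each compound, and the extent to which its growth falls below that of vehicle-exposed cells is reported.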

[17] = at 5.0 µM (retest, dose inferred, filed as 0.5)
[18] = at 50.0 µM (retest, dose inferred, filed as 5.0)

Measured: growth inhibition

O=C(NO)c1coc2ccccc2c1=O
active: [6]; at 50.0 µM 86.1%
inactive: [1]; at 1.2 µM -1% | [1]; at 3.7 µM -4% | [1]; at 11.0 µM -2% | [1]; at 33.0 µM -2% | [1]; at 100.0 µM 9% | [2]; at 1.2 µM 4% | [2]; at 3.7 µM -3% | [2]; at 11.0 µM -3% | [2]; at 33.0 µM -3% | [2]; at 100.0 µM 0% | [3]; at 1.2 µM -2% | [3]; at 3.7 µM -6% | [3]; at 11.0 µM -3% | [3]; at 33.0 µM -5% | [3]; at 100.0 µM -1% | [4]; at 1.2 µM -2% | [4]; at 3.7 µM 2% | [4]; at 11.0 µM -14% | [4]; at 33.0 µM -5% | [4]; at 100.0 µM 9% | [5]; at 1.2 µM 5% | [5]; at 3.7 µM -5% | [5]; [17] -3% | [5]; at 11.0 µM 1% | [5]; at 33.0 µM 0% | [5]; [18] 24% | [5]; at 50.0 µM 31.1% | [5]; at 100.0 µM 15% | [6]; at 1.2 µM -3% | [6]; at 3.7 µM -5% | [6]; [17] 1% | [6]; at 11.0 µM -1% | [6]; at 33.0 µM -4% | [6]; [18] 10% | [6]; at 100.0 µM 0% | [7]; at 1.2 µM 0% | [7]; at 3.7 µM -1% | [7]; at 11.0 µM -1% | [7]; at 33.0 µM -2% | [7]; at 100.0 µM 1% | [8]; [17] 15% | [8]; [18] 13% | [8]; at 50.0 µM 62% | [9]; at 1.2 µM 1% | [9]; at 3.7 µM 2% | [9]; at 11.0 µM 4% | [9]; at 33.0 µM 8% | [9]; at 100.0 µM 8% | [10]; [17] -4% | [10]; [18] 16% | [10]; at 50.0 µM 19.8% | [11]; at 1.2 µM -6% | [11]; at 3.7 µM -5% | [11]; [17] 13% | [11]; at 11.0 µM -2% | [11]; at 33.0 µM -2% | [11]; [18] 61% | [11]; at 50.0 µM 13.7% | [11]; at 100.0 µM -5% | [12]; at 1.2 µM -2% | [12]; at 3.7 µM -4% | [12]; at 11.0 µM -3% | [12]; at 33.0 µM -3% | [12]; at 100.0 µM 4% | [13]; at 1.2 µM -1% | [13]; at 3.7 µM -3% | [13]; at 11.0 µM -2% | [13]; at 33.0 µM -2% | [13]; at 100.0 µM 6% | [14]; [17] 13% | [14]; [18] 10% | [14]; at 50.0 µM -7.15% | [15]; at 1.2 µM -2% | [15]; at 3.7 µM -3% | [15]; at 11.0 µM 2% | [15]; at 33.0 µM -4% | [15]; at 100.0 µM 25%

CC(C)[Si]1(C(C)C)OCC2OC(n3cnc4c(N)ncnc43)C(N)C2O[Si](C(C)C)(C(C)C)O1 (stereo not drawn)
inactive: [1]; at 1.2 µM 3% | [1]; at 3.7 µM 9% | [1]; at 11.0 µM 32% | [2]; at 1.2 µM 5% | [2]; at 3.7 µM 11% | [2]; at 11.0 µM 34% | [3]; at 1.2 µM 10% | [3]; at 3.7 µM 20% | [3]; at 11.0 µM 15% | [3]; at 33.0 µM 24% | [4]; at 1.2 µM 19% | [4]; at 3.7 µM 16% | [4]; at 11.0 µM 20% | [5]; at 1.2 µM 7% | [5]; at 3.7 µM 10% | [5]; [17] 38% | [5]; at 11.0 µM 41% | [6]; at 1.2 µM 19% | [6]; at 3.7 µM -5% | [6]; [17] 14% | [6]; at 11.0 µM 14% | [7]; at 1.2 µM -1% | [7]; at 3.7 µM 1% | [7]; at 11.0 µM 13% | [8]; [17] 7% | [9]; at 1.2 µM 14% | [9]; at 3.7 µM 2% | [9]; at 11.0 µM 5% | [10]; [17] 18% | [12]; at 1.2 µM -50% | [12]; at 3.7 µM -34% | [16]; at 1.2 µM 3% | [16]; at 3.7 µM 14% | [16]; at 11.0 µM 32% | [13]; at 1.2 µM 6% | [13]; at 3.7 µM 5% | [13]; at 11.0 µM 19% | [14]; [17] 47% | [15]; at 1.2 µM -8% | [15]; at 3.7 µM 2% | [15]; at 11.0 µM 22%
active: [1]; at 33.0 µM 98% | [1]; at 100.0 µM 98% | [2]; at 33.0 µM 98% | [2]; at 100.0 µM 98% | [3]; at 100.0 µM 89% | [4]; at 33.0 µM 98% | [4]; at 100.0 µM 98% | [5]; at 33.0 µM 98% | [5]; [18] 98% | [5]; at 50.0 µM 89.8% | [5]; at 100.0 µM 98% | [6]; at 33.0 µM 98% | [6]; [18] 99% | [6]; at 50.0 µM 90.4% | [6]; at 100.0 µM 98% | [7]; at 33.0 µM 98% | [7]; at 100.0 µM 98% | [8]; [18] 99% | [8]; at 50.0 µM 88.8% | [9]; at 33.0 µM 97% | [9]; at 100.0 µM 98% | [10]; [18] 99% | [10]; at 50.0 µM 89.3% | [12]; at 11.0 µM 93% | [12]; at 33.0 µM 98% | [12]; at 100.0 µM 97% | [16]; at 33.0 µM 97% | [16]; at 100.0 µM 98% | [13]; at 33.0 µM 97% | [13]; at 100.0 µM 98% | [14]; [18] 99% | [14]; at 50.0 µM 87.4% | [15]; at 33.0 µM 97% | [15]; at 100.0 µM 97%

Reference: PubChem BioAssay (NCI)
